According to PubChem BioAssay (NCI):
Compounds without any hit were thinned out: in the full panel of roughly 79,000, 15% have a hit. Unmarked numbers belong to inactive results. Calls of active or inactive are those of the source. Rule as the data show it: active = growth inhibition above about 70%; inactive = the rest.

Assay: NCI Yeast Anticancer Drug Screen. Data for the sgs1 mgt1 strain (AID 161);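 also: 0% = growth of cultures given vehicle only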
Settings: S. cerevisiae sgs1 mgt1 strain, at 50.0 µM, active compounds read high
In short: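 Compounds are added to genetically altered yeast, and growth is compared with cultures given vehicle alone to give percent inhibition.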

Row | SMILES | growth inhibition
1 | CC(C(=O)O)N(CCC#N)CCC#N (stereo not given) | -0.5%
2 | O=C(O)c1ccccc1NC(=O)C1CCCCC1 | 16.3%
3 | CCC(C)(O)C(=O)O (stereo not given) | -32.4%
4 | CC1CCCCNC1=S (stereo not given) | 19.9%
5 | CN(C)CCCNc1ccc2nnn3c4ccc([N+](=O)[O-])cc4c(=O)c1c23 | 45.8%
6 | Cc1ccsc1/C=N/Nc1ncccn1 | 23.4%
7 | NC(=O)N/N=C/c1cccc2ccccc12 | -8.8%
8 | O=C(/C(=N\Nc1ccc([N+](=O)[O-])cc1[N+](=O)[O-])c1ccccc1)c1ccccc1 | -2.5%
9 | O=C(O)/C(=C/c1ccccc1)c1ccccc1 | -30.3%
10 | COC(=O)C1C(O)C(C(=O)OC)C(C)N(C)C1C (stereo not given) | -41.5%
11 | Cc1cccc(Cl)c1NC(=O)Nc1ccc(Cl)cc1C(=O)c1ccccc1 | 6.75%
12 | CCOC(=O)C(=CNc1cccc(Cl)c1)C(=O)OCC | -18.9%
13 | CCCNC(=S)/N=C\c1c(O)c2ccccc2oc1=O | -35%
14 | O=C(OC(C[n+]1ccccc1)c1ccccc1)c1ccccc1 (stereo not given) | 4.5%
15 | Nc1cc(=O)[nH]c(N)n1 | -19.6%
16 | O/N=C1\CC2(N3CCOCC3)CCC1(c1ccccc1)CC2 | 54.1%
17 | COC(=O)CC1C(OC)OC23CCC1C2(C)CCC1C3CCC2CC(OC(C)=O)CCC21C (stereo not given) | 13.8%
18 | CC(C)(CO)NC(=O)c1cccs1 | 1.45%
19 | Cc1ccccc1NC(=S)NN | 14.1%
20 | O=C(c1ccc(Cl)cc1)c1ccc(OCCSCCCCCCCCCCSCCOc2ccc(C(=O)c3ccc(Cl)cc3)cc2)cc1 | -35.1%

Row | SMILES | growth inhibition
21 | C=CCNc1ccc(C)cc1 | 20.1%
22 | COC(=O)c1ccc(C(=O)OC)cc1 | 15.9%
23 | O=C(CC1C(=O)Nc2ccccc2S1(=O)=O)Nc1cc(Cl)ccc1Cl (stereo not given) | 7.25%
24 | Cc1cc(Cl)cc(CN(C)Cn2c(=O)cc[nH]c2=O)c1O | 2.7%
25 | C=C1C(=O)N2CCc3c([nH]c4ccccc34)[C@H]2C[C@@H]1CO | 4.2%
26 | C=CCC(OCCC)c1ccc2c(c1)OCO2 (stereo not given) | -0.65%
27 | N=C1N(S(=O)(=O)c2ccccc2)[C@@H](Cc2ccccc2)[C@H](c2ccccc2)C1(c1ccccc1)c1ccccc1 | 6.05%
28 | CCN(CC)C(=O)c1ccccc1 | -10.3%
29 | CCC1(C)CC(C)(C)c2ccc(C)cc21 (stereo not given) | -6.4%
30 | Cn1c(=O)c2nc(SC3CCCCC3)n(C)c2n(C)c1=O | -9.85%
31 | CC(C(=O)O)C1Nc2ccccc2NC1=O (stereo not given) | 7.05%
32 | O=C(NC[N+]12CCO[B-]1(c1ccc(Cl)cc1)OCC2)c1ccccc1O (stereo not given) | 24.1%
33 | O=[N+]([O-])c1ncc(N(CCO)CCO)s1 | 17.6%
34 | CC(=O)C(N)=NCc1ccccc1 | -10.7%
35 | O=C(O)CC(NC(=O)OCc1ccccc1)C(=O)OCc1ccccc1 (stereo not given) | -12.3%
36 | O=C(/C=C/c1ccc(Cl)cc1)c1ccccc1O | -6.05%
37 | CC12CC(=O)C3C(CCC4=CC(=O)CCC43C)C1CC=C2CC(=O)O (stereo not given) | -23.4%
38 | CCOC(=O)C(N=Nc1ccccc1)C(=O)c1ccccc1 (stereo not given) | 50.7%
39 | O=C1c2ccsc2C(=O)c2sc(CO)cc21 | 91% (active)
40 | Cc1cn(C2CC(O)C(COC(=O)C(C)(C)C)O2)c(=O)[nH]c1=O (stereo not given) | 3.85%
